Shown are actives, neighbours in structure and some others; about 7% of the full set was active somewhere.
ADAM10 inh = inhibits human ADAM10; O14672; recombinant ADAM10, EDANS/DABCYL FRET peptide cleavage, 3 h; inhibition, % at 7 µM; 0.62% of 370,000 active; AID 720582;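 active = inhibition above a per-campaign cutoff equal to the mean of compounds falling between control-based bounds plus 3 SD, cut at about 20% in these data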;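 also: 0% = DMSO wells while the 100% control is not disclosed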
Target sequence (O14672 214-748 limits assumed): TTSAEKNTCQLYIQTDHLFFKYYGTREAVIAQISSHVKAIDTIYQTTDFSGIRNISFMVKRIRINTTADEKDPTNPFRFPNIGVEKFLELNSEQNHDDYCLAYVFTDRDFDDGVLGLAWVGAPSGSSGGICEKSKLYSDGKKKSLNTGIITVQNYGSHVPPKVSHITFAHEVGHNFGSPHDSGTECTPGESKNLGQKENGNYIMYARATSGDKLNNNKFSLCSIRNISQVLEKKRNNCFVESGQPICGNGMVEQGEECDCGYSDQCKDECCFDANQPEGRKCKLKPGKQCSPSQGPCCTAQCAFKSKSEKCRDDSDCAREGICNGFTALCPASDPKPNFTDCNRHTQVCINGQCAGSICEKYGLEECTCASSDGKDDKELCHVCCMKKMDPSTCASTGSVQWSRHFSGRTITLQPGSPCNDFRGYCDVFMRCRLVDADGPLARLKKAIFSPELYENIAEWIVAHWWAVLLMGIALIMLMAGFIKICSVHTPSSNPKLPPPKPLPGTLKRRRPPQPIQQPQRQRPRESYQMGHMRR
rCAG binder = r(CAG) repeat RNA binding. TO-PRO-1 dye displacement fluorescence. inhibition, % at 3 µM. 1.3% of 370,000 active. AID 651821;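 active = inhibition above the plate cutoff, the mean of all test compounds on that plate plus 3 SD, cut at about 35% in these data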;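 also: 0% = DMSO alone and 100% = 100 µM mitoxantrone as full dye displacement; higher means more dye released from RNA so lower well fluorescence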
AHR activator = activates the human aryl hydrocarbon receptor. AHR-responsive luciferase reporter cells, luminescence. 2.5% of 320,000 active. P35869. activation, % at 5 µM; in the data active = activation above about 47%;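 also: 0% = vehicle wells and 100% = reference agonist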
KLK7 zymogen act = proKLK7 (human) activation, primary screen; P49862; purified proKLK7, EDANS-DABCYL substrate fluorescence; 100% is mature enzyme control, 0% vehicle; activation, % at 7 µM; 0.9% of 370,000 active; AID 652039;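 active = activation above the mean of all tested compounds plus 3 SD, computed per campaign excluding outliers beyond control limits, cut at about 13% in these data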
GRIN3A LBD mod = modulators (binders) of human NR3A ligand-binding domain. Tm shift relative to glycine control, % at 25 µM. 2.5% of 340,000 active. NR3A LBD differential scanning fluorimetry, Tm shift; 0% = protein alone, 100% = glycine-bound protein;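 active = melting temperature shift of at least 10% of the positive control shift, at one fixed dose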
ADAM17 inh = ADAM17 inhibition, QFRET primary screen | P78536 | recombinant ADAM17, EDANS/DABCYL FRET peptide cleavage | inhibition, % at 6.95 µM | 0.83% of 370,000 active;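 active = inhibition above the mean of compounds lying between control limits plus 3 SD, set per campaign, cut at about 8.5% in these data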;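 also: 0% = DMSO-only wells as the low control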
AHR act cf = human AHR activation, confirmation. shares compounds with AHR activator. human cells, AHR-responsive luciferase reporter, luminescence. activation, % at 9 µM. 87% of 2,300 active. AID 2845; in the data active = activation above about 49%;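 also: HepG2 hepatoma cells carrying a DRE-driven firefly luciferase reporter; 0% = vehicle wells and 100% = reference agonist wells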
PXR counter = PXR activation, counter-screen for AHR activators | AID 434939 | 88% of 2,300 active | shares compounds with AHR activator | cell-based PXR reporter, luciferase luminescence | activation, % at 11.6 µM; in the data active = activation above about 11%;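 also: human hepatoma DPX-2 cells expressing full-length human PXR; 0% = DMSO and 100% = reference agonist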
rCAG bind conf = r(CAG) RNA repeat binding, confirmation; shares compounds with rCAG binder; TO-PRO-1 dye displacement fluorescence; inhibition, % at 3 µM; 70% of 4,300 active;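 active = inhibition above a per-plate cutoff, the mean inhibition of sample wells plus 3 SD, cut at about 35% in these data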;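 also: loss of TO-PRO-1 fluorescence as compound displaces dye from 1x1 AA loop RNA; 0% = DMSO only wells and 100% = 100 µM mitoxantrone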
DNA CAG counter = DNA CAG dye complex inhibition counter-screen | inhibition, % at 3 µM | d(CAG) DNA oligo TO-PRO-1 dye displacement, fluorescence | 94% of 4,300 active | shares compounds with rCAG binder;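 active = inhibition above its plate's cutoff, the mean test-well inhibition plus 3 SD, cut at about 4.8% in these data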;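 also: 0% = DNA dye mix with DMSO and 100% = 100 µM mitoxantrone; hits displace the dye from DNA and so lower well fluorescence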
DNA CAG DR = DNA CAG dye complex inhibition, dose response counter-screen | shares compounds with rCAG binder | 20% of 250 active | IC50, µM | DNA CAG/GTC duplex TO-PRO-1 dye displacement fluorescence | AID 686960; in the data active = IC50 below about 10 µM
ADAM10 counter = inhibits human ADAM10 in ADAM17 exosite counter-screen; shares compounds with ADAM17 inh; recombinant ADAM10, EDANS/DABCYL FRET peptide cleavage, 3 h; inhibition, % at 6.95 µM; 47% of 2,900 active; AID 743256;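 active = mean inhibition over the triplicate runs exceeds the activity threshold set in the earlier primary screen, cut at about 20% in these data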;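 also: 0% = DMSO wells and 100% = marimastat wells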
ADAM17 confirm = human ADAM17 inhibition, confirmation; shares compounds with ADAM17 inh; recombinant ADAM17, EDANS/DABCYL QFRET peptide cleavage; inhibition, % at 6.95 µM; 65% of 2,900 active;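 active = mean inhibition across replicates above the hit cutoff set in the primary screen, cut at about 8.5% in these data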;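 also: 0% = DMSO wells and 100% = marimastat wells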
An asterisk follows results filed as active.

CC(C)Oc1cccc(-c2csc(N3CCC(C(N)=O)CC3)n2)c1 was read as ADAM10 inh 0.0 and ADAM17 inh 0.9.
For COc1cc(NC(=O)C/C(C)=N/NC(=O)Cc2ccccc2)c(OC)cc1Cl the results were ADAM10 inh 7.2, rCAG binder 4.2, AHR activator 147.3*, KLK7 zymogen act -0.6, GRIN3A LBD mod -4.1, ADAM17 inh 10.7*, AHR act cf 4.5, PXR counter 15.5*, ADAM10 counter 12.7 and ADAM17 confirm 11.1*.
`COc1ccc(-c2csc(NC(=O)Cc3cccc4ccccc34)c2C(=O)O)cc1` gave ADAM10 inh 2.4, rCAG binder 61.4*, KLK7 zymogen act -0.2, GRIN3A LBD mod -5.4, ADAM17 inh -0.3, rCAG bind conf 54.4* and DNA CAG counter 17.4*.
`Cc1ccc(NC(=O)CCCCCN2C(=O)c3ccccc3C2=O)nc1` gave ADAM10 inh 0.9, rCAG binder -2.2, AHR activator -1.3, KLK7 zymogen act -0.7, GRIN3A LBD mod -2.2 and ADAM17 inh -2.6.
O=C(Nc1ccc(C(=O)O)cc1)/C(=C\C=C\c1ccccc1)NC(=O)c1ccccc1Br was read as ADAM10 inh -11.2, rCAG binder 53.7*, AHR activator 7.1, KLK7 zymogen act 0.7, GRIN3A LBD mod 6.5, ADAM17 inh 1.7, rCAG bind conf 35.4* and DNA CAG counter 11.5*.
`COc1ccccc1NS(=O)(=O)c1ccc(C)c(NS(=O)(=O)c2cc(C(=O)O)cc(C)c2C)c1` gave ADAM10 inh -2.3, rCAG binder 42.5*, AHR activator 1.8, KLK7 zymogen act 0.1, GRIN3A LBD mod 3.8, ADAM17 inh -6.7, rCAG bind conf 20.4 and DNA CAG counter 7.3*.
For Cc1ccc(NC(=O)CSc2ncc(S(=O)(=O)c3ccccc3)c(=O)[nH]2)cc1C the results were ADAM10 inh 8.6, rCAG binder 49.4*, AHR activator 1.3, KLK7 zymogen act -0.3, GRIN3A LBD mod -0.7, ADAM17 inh 3.5, rCAG bind conf 43.2* and DNA CAG counter 11.5*.
c1ccc(-c2nc(NCc3ccco3)c3oc4ccccc4c3n2)cc1 was read as ADAM10 inh 3.8, rCAG binder 16.2, AHR activator 87.6*, KLK7 zymogen act 0.4, GRIN3A LBD mod 3.5, ADAM17 inh 9.0*, AHR act cf 105.0*, PXR counter 34.6*, ADAM10 counter 29.3* and ADAM17 confirm 19.2*.
CC1CCN(S(=O)(=O)c2ccc3c(c2)c(=O)c(C(=O)NCc2cccs2)cn3C)CC1 was read as ADAM10 inh -1.0, rCAG binder 42.9*, AHR activator 2.0, KLK7 zymogen act 0.0, GRIN3A LBD mod 1.3, ADAM17 inh -5.2, rCAG bind conf 9.8 and DNA CAG counter 7.5*.
`COCCN(CCOC)S(=O)(=O)c1ccc(C(=O)Nc2nc(-c3ccccc3)c(C(=O)c3ccccc3)s2)cc1` gave ADAM10 inh -4.7, rCAG binder 6.8, AHR activator -2.8, KLK7 zymogen act 0.1, GRIN3A LBD mod 2.1 and ADAM17 inh 1.1.
Cc1cc(=O)oc2cc(OCC(=O)N3CCC(C(N)=O)CC3)ccc12 was read as ADAM10 inh -162.8, rCAG binder 2.8, AHR activator 1.0, KLK7 zymogen act 0.1, GRIN3A LBD mod -0.5 and ADAM17 inh -37.8.
For CCCCCn1nnnc1C1(C)CSCC(=O)N1Cc1ccco1 (stereo not given) the results were ADAM10 inh 4.0, rCAG binder -0.9, KLK7 zymogen act -0.3 and ADAM17 inh -2.6.
Screening N#Cc1c(N)n(-c2ccc(O)cc2)c2nc3ccccc3nc12 returned ADAM10 inh -89.1, rCAG binder 2.8, AHR activator -2.9, KLK7 zymogen act 1.9, GRIN3A LBD mod 0.9 and ADAM17 inh -33.9.
Screening Cc1ccc(NC(=O)c2cc(-c3ccc4c(c3)OCO4)on2)cc1C returned ADAM10 inh 3.4, rCAG binder -0.3, AHR activator -3.2, KLK7 zymogen act -0.3, GRIN3A LBD mod -0.9 and ADAM17 inh -4.2.
O=C(Nc1ccccc1C(F)(F)F)O[C@@H]1CC[C@@]23CCCN2C(=O)CCC[C@H]3C1 was read as ADAM10 inh -2.8 and ADAM17 inh -3.6.
For Cc1ccc(C(=O)c2c3ccc(C(F)(F)F)cc3[n+]([O-])n2CCCN)cc1 the results were ADAM10 inh -5.1, rCAG binder 8.9, AHR activator 26.7, KLK7 zymogen act 0.0, GRIN3A LBD mod 1.4 and ADAM17 inh -2.8.
Screening O=[N+]([O-])c1cccc(N/N=C/c2cc([N+](=O)[O-])ccc2O)c1 returned ADAM10 inh 5.3, rCAG binder 36.2*, AHR activator 53.6*, KLK7 zymogen act -0.8, GRIN3A LBD mod 31.1*, ADAM17 inh -0.4, rCAG bind conf 26.8 and DNA CAG counter 10.1*.
`Cc1cc(=O)[nH]c2c1c(-c1ccccc1)nn2C` gave ADAM10 inh 5.5, rCAG binder -2.4, AHR activator 2.4, KLK7 zymogen act -0.3, GRIN3A LBD mod 3.4 and ADAM17 inh -8.2.
`NS(=O)(=O)c1ccc(N/N=C/C=C/c2ccccc2[N+](=O)[O-])cc1` gave ADAM10 inh 17.4, rCAG binder 16.4, AHR activator 82.2*, KLK7 zymogen act -0.2, GRIN3A LBD mod 0.5, ADAM17 inh 8.7*, AHR act cf 5.5, PXR counter 25.4*, ADAM10 counter 18.6 and ADAM17 confirm 18.5*.
`Cc1ccc([C@H]2C(C(=O)O)=CC[C@@H](c3ccc(Cl)cc3)N2S(=O)(=O)c2ccc(C)cc2)cc1` gave ADAM10 inh -0.3, rCAG binder 80.0*, AHR activator 0.2, KLK7 zymogen act 0.0, GRIN3A LBD mod -7.1, ADAM17 inh -3.2, rCAG bind conf 80.5* and DNA CAG counter 47.0*.
`COc1cccc(NC(=O)CSc2ncc(S(=O)(=O)c3ccccc3)c(=O)[nH]2)c1` gave ADAM10 inh 0.4, rCAG binder 20.0, AHR activator 1.9, KLK7 zymogen act -0.6, GRIN3A LBD mod -6.2 and ADAM17 inh -6.4.

Compound activity deposited in PubChem by several laboratories.
